ChEMBL document CHEMBL4513141, “CO-ADD screening of NIH (USA) - Clinical Collection” (2021)
Potency and affinity values are given separately.

How the values were obtained:
[1] = tested on: Staphylococcus aureus; conditions: Concentration 20 uM; ASSAY_TEST Inhibition of Bacterial Growth; detection method Absorption (OD600); MEDIA CAMHB; plate type 384well; NBS; CORNING #3640; time 18 hr
[2] = tested on: Escherichia coli; conditions: Concentration 20 uM; ASSAY_TEST Inhibition of Bacterial Growth; detection method Absorption (OD600); MEDIA CAMHB; plate type 384well; NBS; CORNING #3640; time 18 hr

Structure (SMILES)	Inhibition [1] [%]	Inhibition [2] [%]
C[C@]12CCC(=O)C[C@@H]1CC[C@@H]1[C@@H]2CC[C@@]2(C)[C@H]1CC[C@]2(C)O [MESTANOLONE]	-23.2	5.51
C[C@]12CC(C=O)=C(O)C[C@@H]1CC[C@@H]1[C@@H]2CC[C@@]2(C)[C@H]1CC[C@]2(C)O	4.66	7.86
NCCc1ccccn1	1.79	8.78
CN1CCN(C(=O)O[C@H]2c3nccnc3C(=O)N2c2ccc(Cl)cn2)CC1 [ESZOPICLONE]	-7.93	-0.26
CNS(=O)(=O)Cc1ccc2[nH]cc(CCN(C)C)c2c1.O=C(O)CCC(=O)O [SUMATRIPTAN SUCCINATE]	12.49	0.9
COc1cc2c(cc1OC)[C@@]13CCN4CC5=CCO[C@H]6CC(=O)N2[C@H]1[C@H]6[C@H]5C[C@H]43 [BRUCINE]	7.1	-1.43
CN1CCN2c3ncccc3Cc3ccccc3C2C1 (stereo unspecified) [MIRTAZAPINE]	-16.68	-1.97
C[N+]1(CCC(C(N)=O)(c2ccccc2)c2ccccc2)CCCCC1.[Br-] [FENPIVERINIUM BROMIDE]	4.81	-0.64
CS(=O)(=O)O.O=C(O[C@@H]1C[C@@H]2C[C@H]3C[C@H](C1)N2CC3=O)c1c[nH]c2ccccc12	5.34	6.66
Cl.Cl.OCCN1CCN(CCCN2c3ccccc3Sc3ccc(C(F)(F)F)cc32)CC1 [FLUPHENAZINE HYDROCHLORIDE]	12.42	-6.08
Cl.O.Oc1cc2c(cc1O)[C@H]1c3ccccc3CN[C@@H]1CC2	11.17	6.66
CC[C@]1(O)CC[C@H]2[C@@H]3CCC4=CCCC[C@@H]4[C@H]3CC[C@@]21C [ETHYLESTRENOL]	-6.51	3.02
C[C@]12CCC(=O)C=C1CC[C@@H]1[C@@H]2CC[C@@]2(C)[C@H]1CC[C@]2(C)O [METHYLTESTOSTERONE]	7.28	3.56
COc1cc(-c2ccc(=O)[nH]n2)ccc1OC(F)F [ZARDAVERINE]	7.7	-1.99
CN(C)CCC=C1c2ccccc2CCc2ccccc21.Cl [AMITRIPTYLINE HYDROCHLORIDE]	5.1	1.2
N=C(NCc1ccc(Cl)cc1)SCCCc1c[nH]cn1 [CLOBENPROPIT]	-4.61	-3.53
Br.COc1ccc2c3c1O[C@H]1C[C@@H](O)C=C[C@@]31CCN(C)C2 [GALANTAMINE HYDROBROMIDE]	13.66	3.62
NS(=O)(=O)c1cc(C2(O)NC(=O)c3ccccc32)ccc1Cl (stereo unspecified) [CHLORTHALIDONE]	15.62	-0.28
CN1CCN(C2=Nc3cc(Cl)ccc3Nc3ccccc32)CC1 [CLOZAPINE]	-2.25	-7.08
O=C1Nc2ccc(Cl)cc2C(c2ccccc2Cl)=NC1O (stereo unspecified) [LORAZEPAM]	-3.94	2.56
C[N+]1(C)CCCC(OC(=O)C(O)(c2ccccc2)c2ccccc2)C1.[Br-] (stereo unspecified) [MEPENZOLATE BROMIDE]	1.79	3.23
CN(C)CCOc1ccc(/C(=C(/CCCl)c2ccccc2)c2ccccc2)cc1.O=C(O)CC(O)(CC(=O)O)C(=O)O [TOREMIFENE CITRATE]	24.11	-1.37
CN(C)C(=O)C(CCN1CCC(O)(c2ccc(Cl)cc2)CC1)(c1ccccc1)c1ccccc1.Cl [LOPERAMIDE HYDROCHLORIDE]	6.46	2.77
